GC-B act: GC-B (human) receptor activation; HEK293-GC-B cells, CNP EC30, cGMP TR-FRET; 0% at EC30 CNP, 100% saturating CNP; activation, % at 10 µM; 370,000 compounds, 0.11% hits;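 active means activation at 10 µM reaching about 35% in either raw or pattern-adjusted values, limit read from the data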
PLCb3 inh: inhibitors of human phospholipase C beta3; Q01970; Purified PLC-beta3, fluorogenic substrate, fluorescence; inhibition, % at 12.2 µM; 370,000 compounds, 0.18% hits; AID 720704; in the data active means inhibition above about 11%
Rce1 inhib: yeast Ras-converting enzyme inhibition; calls only; Q03530; AID 2563; 290,000 compounds, 0.27% hits; yeast membranes, quenched prenylated peptide cleavage fluorescence;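 active means fall in fluorescence gain of 50% or more versus controls, with final raw signal at or below 3038400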
GC-A act: GC-A (human) enzyme activation | P16066 | 370,000 compounds, 0.14% hits | HEK293 GC-A cells, cGMP TR-FRET, EC30 ANP; 0% at EC30 ANP, 100% saturating ANP | AID 1671463 | activation, % at 10 µM; in the data active means activation above about 40%
PfM18AAP inh-1: blocks P. falciparum M18 aspartyl aminopeptidase | inhibition, % at 7.35 µM | recombinant PfM18AAP, H-Glu-NHMec fluorogenic cleavage | 290,000 compounds, 1.2% hits;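 active means inhibition above the campaign mean inhibition over all tested compounds plus 3 SD, cut at about 28% in these data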
PLC-gamma1 inh: PLC-gamma1 (human) inhibition, primary screen | purified PLC-gamma1, fluorogenic substrate, fluorescence | inhibition, % at 12.2 µM | 370,000 compounds, 0.84% hits; in the data active means inhibition above about 9.5%
PfM18AAP inh-2: confirmation of Plasmodium falciparum M18 aspartyl aminopeptidase inhibitors; shares compounds with PfM18AAP inh-1; recombinant PfM18AAP, H-Glu-NHMec fluorogenic cleavage; inhibition, % at 7.35 µM; 2,400 compounds, 28% hits; AID 2170;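 active means mean inhibition over replicate wells above the hit cutoff set for the earlier primary screen, cut at about 29% in these data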
CTSL1 counter: Cathepsin L (human) inhibition, confirmation; shares compounds with PfM18AAP inh-1; purified cathepsin L1, Z-Leu-Arg-MCA fluorescence; inhibition, % at 5.96 µM; 2,400 tested, under 10 active;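 active means average inhibition across replicates above the hit cutoff set in the earlier primary screen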
Numbers stand for hits; i = inactive; nt = no result given. This is a sample that favours compounds with a hit; in the whole collection about 2.2% have one here.

SMILES | GC-B act | PLCb3 inh | Rce1 inhib | GC-A act | PfM18AAP inh-1 | PLC-gamma1 inh | PfM18AAP inh-2 | CTSL1 counter
Cc1c(Cl)cccc1NC(=S)NC1CC1 | i | i | i | i | i | i | nt | nt
Cc1ccc(C)c(N=Cc2cc3c(cc2[N+](=O)[O-])OCO3)c1 | i | i | i | i | i | i | nt | nt
Cc1cc(C(=O)Nc2ccc(F)cc2)n(-c2ccccc2)n1 | i | i | nt | i | nt | i | nt | nt
CC1(C)OC2C(CO)OC(n3cnc4c(=S)nc[nH]c43)C2O1 (stereo not given) | i | i | i | i | 32 | i | i | i
NC(=O)c1c(NC(=O)C2CC=CCC2C(=O)O)sc2c1CCCCC2 (stereo not given) | i | i | i | i | 40 | i | i | i
CCOC(=O)c1cc2c(=O)[nH]ccc2nc1C(F)(F)F | i | i | i | i | i | i | nt | nt
Cc1ccc(-c2c(C(=O)N/N=C/c3cccs3)nnn2-c2nonc2N)cc1 | nt | nt | i | nt | i | nt | nt | nt
NC(=O)c1ncn2c(=O)n(CCCl)nnc12 | i | i | nt | i | nt | i | nt | nt
Cc1cc(NS(=O)(=O)c2ccccc2)cc(Cl)c1O | i | i | nt | i | 67.0 | i | i | i
O=c1c2ccccc2cnn1Cc1n[nH]c(=S)n1-c1ccccc1 | i | i | i | i | 35 | i | i | i
COc1cc(-c2nc3ccccn3c2/N=C/c2ccc(F)cc2)ccc1O | i | i | i | i | i | i | nt | nt
CCOC(=O)c1oc2cccc(O)c2c1C | i | i | i | i | i | i | nt | nt
Cc1cc(C)nc(SCNC(=O)c2ccc(F)cc2)n1 | i | i | i | i | 50.0 | i | i | i
O=C(Cn1cncn1)c1ccccc1Br | i | i | i | i | 38.8 | i | i | i
COc1ccc(S[C@]2(C(=O)N3CCCC3)CC(=O)N(P(=O)(OC)OC)[C@@H]2c2ccc(OC)cc2)cc1 | i | i | nt | i | nt | i | nt | nt
CC(C)OCCCNC(=S)Nc1ccc(S(N)(=O)=O)cc1 | i | i | i | i | 48.9 | i | i | i
COC(=O)[C@]12C[C@H](CC(=O)NCCc3ccccc3OC)C(=O)N(Cc3cccc4ccccc34)C1=C[C@H](COCc1ccccc1)O[C@@H]2C | i | i | nt | i | nt | i | nt | nt
CCn1c(-c2ccc(OC)c(OC)c2)n[nH]c1=S | i | i | i | i | i | i | nt | nt
O=C(NCCC1CCCC1)c1cccs1 | i | i | i | i | 53 | i | i | i
CN1CCCCC(NC(=O)c2ccccc2)C1=O (stereo not given) | i | i | nt | i | nt | i | nt | nt
Cc1ccc(NS(=O)(=O)c2cc(NC(=O)c3ccc4c(c3)NC(=O)CS4)ccc2Cl)c(C)c1 | i | i | i | i | 32 | i | i | i
CC(C)C(=O)Nc1sc2c(c1C#N)CCCCC2 | i | i | i | i | 38 | i | i | i
N#Cc1c(/N=C/c2ccco2)sc2c1CCCCC2 | i | i | i | i | 35 | i | i | i
Cc1cc(C(=O)N2CCN(c3ccccc3)CC2)no1 | i | nt | i | i | i | nt | nt | nt
CC(C)(C)c1ccc(C(=O)NNC(=O)c2ccc(Cl)cc2)cc1 | i | i | i | i | i | i | nt | nt
SMILES | GC-B act | PLCb3 inh | Rce1 inhib | GC-A act | PfM18AAP inh-1 | PLC-gamma1 inh | PfM18AAP inh-2 | CTSL1 counter
Cc1ccc(-c2nnn(CC(=O)NCc3ccccc3)n2)c(-n2cnnn2)c1 | i | i | i | i | i | i | nt | nt
O=C(Nc1ccc2c(c1)OCO2)NC1(C(F)(F)F)Oc2ccccc2O1 | i | i | i | i | 57.2 | i | i | i
O=C(NNc1nc2cc3c(cc2s1)OCO3)c1ccccc1 | i | i | i | i | 47.9 | i | i | i
CN(c1cccnc1)c1ccc(NC(=O)Cc2c[nH]c3ccccc23)cc1-c1cccnc1F | i | i | nt | i | nt | i | nt | nt
COc1ccc(-c2noc(CN(C)Cc3ccccc3)n2)c(OC)c1OC | i | i | i | i | i | i | nt | nt
S=c1[nH]c(-c2ccccc2)cn1/N=C/c1ccncc1 | i | i | i | i | 51.3 | i | 42.7 | i
CCc1ccc(CCNC(=O)OC2CCC23CCC(c2ccccc2)CC3)cc1 (stereo not given) | i | i | nt | i | nt | i | nt | nt
O=C(/C=C(\c1ccccc1)n1cncn1)c1ccccc1 | i | i | i | i | i | i | nt | nt
CC1=NN(c2ccccc2)C(=O)/C1=C/C=C/c1ccccc1 | i | i | i | i | i | i | nt | nt
CC(C)C1C(C#N)=C(N)SC(N)=C1C#N | i | i | i | i | i | i | nt | nt
Cc1nn(-c2ccccc2)c2sc(C(=O)NCc3ccc4c(c3)OCO4)cc12 | i | i | nt | i | nt | i | nt | nt
COc1ccc(NC(=O)n2nc(OC(=O)c3cccs3)cc2N)cc1 | i | i | i | i | 49.7 | i | i | i
Cc1cnc(NC(=O)C2CC(=O)N(c3cccc(Cl)c3)C2)s1 (stereo not given) | 37.1 | i | i | i | i | i | nt | nt
CCC[C@H]1[C@@H](NCc2ccccc2)CC[C@@]23CCCN2C(=O)CCC[C@@H]13 | i | i | nt | i | nt | i | nt | nt
COc1cc(/C=N/Nc2ccc([N+](=O)[O-])cn2)cc(OC)c1O | i | i | i | i | 37.6 | i | i | i
O=C(Cc1ncn[nH]1)NCCc1ccccc1 | i | i | i | i | 32 | i | 40 | i
Cc1ccc(/C=C2\SC(=S)N(/N=C/c3cc([N+](=O)[O-])ccc3O)C2=O)o1 | nt | nt | i | nt | 40.2 | nt | i | i
CCN(CC)C(=O)c1[nH]cnc1C(=O)Nc1ccccc1 | i | i | nt | i | nt | i | nt | nt
Cc1ccc(S(=O)(=O)Nc2ccc(O)c3cccnc23)cc1 | i | i | nt | i | 49 | i | 30 | i
CCN(C(=O)CN1CCN(c2ccc(O)cc2)CC1)c1c(N)n(Cc2ccccc2)c(=O)[nH]c1=O | i | i | i | i | 35 | i | i | i
O=C(CNC(=O)c1ccccc1)NCCc1ccc(O)c(O)c1 | i | i | i | i | 84 | i | 73 | i
COc1ccc(-c2cc(C3CCN(Cc4ccc([N+](=O)[O-])cc4)CC3)[nH]n2)cc1 | i | i | i | i | i | i | nt | nt
C=CCn1c(SCC(=O)c2ccc(O)c(O)c2)nnc1-c1ccccc1OC | i | i | i | i | 49 | i | 34 | i

Screening results from PubChem.
